Experimental findings from PubChem BioAssay AID1159607 (Small Molecule Screening Facility, UW Madison, 2016) are described below.

Values joined by “and” are separate entries in the source; they are usually repeats but may differ in a detail not shown here. Equal entries are not always repeated. About 400 (0.57%) of roughly 70,000 compounds were called active. No stated cut-off is given here; in the data, active means FP signal below about 40; inactive means the rest. This excerpt belongs to a sample that is enriched for actives.

The experiment concerns RMI core complex (RMI1/RMI2) binding to FANCM MM2 peptide, human. The experiment is described as follows: disruptors of RMI1/RMI2 association with MM2 peptide – biochemical, fluorescence polarization, human, primary screen (AID 1159607). As to conditions: RMI core complex with F-MM2 peptide, at 33 µM, stronger effect = lower value. On the technique in general: Fluorescence polarisation rises when a labelled molecule tumbles more slowly, as on binding a larger partner.
Take `CC(=O)O[C@H]1CC[C@@]2(C)C(=CCC3C2CC[C@]2(C)C(=O)CCC32)C1` (stereo not given in full): the FP signal (polarization) is -6 (active). The result for `CC12CCC3C(CCC4CC(O)CCC43C)C1C/C(=C\c1ccccc1Cl)C2=O` (stereo not given) reads 62 (inactive); that for `CC(=O)NBr`, 53 (inactive). Then `CN1CCc2cc3c(cc2[C@H]1[C@@H]1OC(=O)c2c1ccc1c2OCO1)OCO3`, with 67 (inactive) and 61 (inactive); and `CSC(=NCc1ccccc1Cl)N/C(N)=N/[N+](=O)[O-]`, with 58 (inactive); and `NCC(O)c1ccc(O)cc1` (stereo not given), with -18 (active) and 54 (inactive) and 46 (inactive). Then `CNC(=O)O/N=C\C(C)(C)SC`, with 58 (inactive); and `COc1ccc2c(c1O)-c1cccc3c1[C@@H](C2)N(C)CC3`, with 57 (inactive).

With `CC(=O)NS(=O)(=O)c1ccc(NC(=O)c2cccn(Cc3cccc([N+](=O)[O-])c3)c2=O)cc1`, the FP signal (polarization) is 51 (inactive). Then `c1cncc(OCC2=NCCN2)c1`, with 51 (inactive).
